Source: PubChem BioAssay (National Center for Advancing Translational Sciences (NCATS))
The list is not random: actives were taken first. Their share in the collection is about 19%.
TGFb SMAD3 inh: qHTS for Inhibitors of TGF-b. HepG2 CAGA-GFP TGF-b/SMAD3 reporter, GFP fluorescence, 18 h; TGF-beta stimulated, 500 pg/mL final. Potency, µM (series often up to 46.1 µM), for inactives: top-dose activity, negative = inhibition, hits mostly inhibitors. actives 1.2% (n = 410,000). AID 588855, 2011; note: potency is the fitted concentration of half-maximal effect; % is set by controls: 0 for no effect and ±100 for the full control effect; nearly all actives have a fitted effect of over 65% in size
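GFP signal (ex488/em500-530) from TGF-beta-stimulated HEPG2 CAGA-GFP cells, 500 pg/mL final, 18 h at 37 degrees C in DMEM plus 1% FBS, normalized to unstimulated and DMSO-stimulated controls.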
DT40 TDP1 CPT: qHTS for Inhibitors of human tyrosyl-DNA phosphodiesterase 1 (TDP1): qHTS in cells in presence of CPT | chicken DT40 Tdp1-/-;hTDP1 cells + 20 nM CPT, ATP luminescence, 48 h | actives 12% (n = 420,000) | Potency, µM (series often up to 46.2 µM), inactives show at the highest dose activity change, negative = growth inhibition, usual class: inhibitors | AID 686979, 2013; note: potency is the fitted concentration of half-maximal effect; % is set by controls: 0 for no effect and ±100 for the full control effect; nearly all actives have a fitted effect of over 55% in size
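Cell growth measured by CellTiter-Glo luminescence after a minimum 48 h, 37 C compound exposure with 20 nM CPT in Tdp1-knockout DT40 cells stably expressing hTDP1, seeded 400/well; qHTS titration format.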
DT40 TDP1 no CPT: qHTS for Inhibitors of human tyrosyl-DNA phosphodiesterase 1 (TDP1): qHTS in cells in absence of CPT; DT40 Tdp1-/- hTDP1 cells, no CPT, ATP luminescence, 48 h; Potency, µM (doses to about 46.2 µM), without a hit: at the highest dose activity change, negative = growth inhibition, most hits filed as inhibitors; actives 15% (n = 420,000); note: potency is the fitted concentration of half-maximal effect; % is set by controls: 0 for no effect and ±100 for the full control effect; nearly all actives have a fitted effect of over 55% in size
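A cellular qHTS used chicken DT40 cells lacking endogenous Tdp1 but carrying stably transfected human TDP1. Compounds were applied without camptothecin, and cell growth kinetics were judged by ATP-dependent luminescence after ≥48 hr.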
TDP1 inh: qHTS Assay for Inhibitors of Tyrosyl-DNA Phosphodiesterase (TDP1) | Tyrosyl-DNA phosphodiesterase 1 (Homo sapiens), Q9NUW8 | recombinant TDP1, AlphaScreen DNA substrate cleavage | Potency, µM (series often up to 130 µM), for the others: at the highest dose activity change, negative = inhibition, hits mostly inhibitors | actives 0.28% (n = 350,000) | AID 485290, 2010; note: potency is the fitted concentration of half-maximal effect; % is set by controls: 0 for no effect and ±100 for the full control effect; nearly all actives have a fitted effect of over 40% in size
Target sequence (Q9NUW8 whole entry, looked up): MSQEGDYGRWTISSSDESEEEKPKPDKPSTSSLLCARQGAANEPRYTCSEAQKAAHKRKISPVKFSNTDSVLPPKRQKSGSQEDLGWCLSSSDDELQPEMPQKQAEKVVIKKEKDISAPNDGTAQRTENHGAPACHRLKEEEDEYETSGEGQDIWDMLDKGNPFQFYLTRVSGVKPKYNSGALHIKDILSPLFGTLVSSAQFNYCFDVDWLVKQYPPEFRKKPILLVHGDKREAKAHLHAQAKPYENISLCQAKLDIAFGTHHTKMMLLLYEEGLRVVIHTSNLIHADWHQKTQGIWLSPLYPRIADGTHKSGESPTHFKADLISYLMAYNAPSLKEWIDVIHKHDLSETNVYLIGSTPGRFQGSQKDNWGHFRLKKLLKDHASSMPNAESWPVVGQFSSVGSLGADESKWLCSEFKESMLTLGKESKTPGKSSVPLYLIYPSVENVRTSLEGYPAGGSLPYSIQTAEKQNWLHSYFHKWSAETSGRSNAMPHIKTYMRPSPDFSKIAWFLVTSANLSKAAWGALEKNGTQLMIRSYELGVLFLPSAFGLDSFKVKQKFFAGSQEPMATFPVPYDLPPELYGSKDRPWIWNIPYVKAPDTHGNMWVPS
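AlphaScreen read-out: signal falls as enzyme removes the 3' tyrosine-FITC from a 5'-biotinylated DNA oligo (15 nM, 5 min, RT). Enzyme was E. coli-made recombinant Tdp1 at 1 nM, exposed to compound for 15 min beforehand; beads 10 ug/ml, 10 min.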
HepG2 tox: qHTS for Inhibitors of TGF-b: Cytotox Counterscreen; actives 0.76% (n = 410,000); Potency, µM (titrated, usually from 46.1 µM), without a hit: top-dose activity change, negative = cytotoxicity, actives largely listed as cytotoxic; HepG2 CAGA-GFP viability, ATP luminescence, 18 h; note: potency is the fitted concentration of half-maximal effect
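HepG2 CAGA-GFP cells (1000/well, DMEM with 1% FBS) received compound, then TGF-beta at 500 pg/mL final, and were incubated 18 hours at 37 degrees C. Viability was read by CellTiter-Glo luminescence. Media-only wells were set as complete cell-killing and DMSO as no toxicity.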
IL1B secr inh: qHTS for Inhibitors of Inflammasome Signaling: IL-1-beta AlphaLISA Primary Screen. THP-1 LPS/ATP IL-1B secretion, AlphaLISA, 16 h; active compounds read low. activity change, % at 57.5 µM. actives 4.7% (n = 360,000). AID 743279, 2014; in the data active = activity change below about -50%; inconclusive = mostly about -30% to -49%; note: % is set by controls: 0 for no effect and ±100 for the full control effect
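THP-1 cells pretreated 1 hr with compounds (up to 57.5 uM final), then stimulated with LPS (250 ng/mL final) plus ATP (1.25 mM final); secreted IL-1B measured by AlphaLISA after 16 hr, decreased signal indicating inhibition.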
The depositor's hits bear a star; ? = inconclusive; / = not tested or not shown; [ ] = remark or other dose. Unless noted, calls come from the whole dose curve; as a rule, active = well fitted curve in the direction sought with a large enough effect; inconclusive = small, poorly fitted or top-dose-only effect, or another doubt; inactive = no such curve, though single readings can be large; an effect the other way counts as inactive or inconclusive.

SMILES	TGFb SMAD3 inh	DT40 TDP1 CPT	DT40 TDP1 no CPT	TDP1 inh	HepG2 tox	IL1B secr inh
O=C(Nc1ccc(Nc2ccncc2)cc1)c1ccc([N+](=O)[O-])cc1	17.8µM*	20.6µM*	14.6µM*	3.8%	17.8µM*	-97.5*
COc1ccc(CC(=O)NCc2ccc3c(c2)CCN3C(C)=O)cc1	16.8%	-22.7%	-22.7%	1.5%	3.8%	/
CCN(CC)c1cc2c(cc1F)c(=O)c(S(=O)(=O)c1ccc(C)cc1)cn2Cc1ccc(F)cc1	-21.9%	?	?	3.7%	-14.8%	/
O=C(N=Nc1c(O)[nH]c2ccc(Br)cc12)c1ccco1	-5.9%	1.0%	?	/	-15.9%	-12.5
C[C@]12CCC(=O)C=C1[C@@H]1C[C@@H]1[C@H]1[C@@H]3[C@@H]4C[C@@H]4[C@@]4(CCC(=O)O4)[C@@]3(C)CC[C@@H]12	/	8.41µM*	7.5µM*	/	/	/
COc1ccc(C2CC(O)(c3ccccc3)Oc3cc(OC)c(OC)c(OC)c32)cc1 (centres undefined)	?	?	?	18.5%	-35.6%	-0.3
COc1ccc(/C=C/c2c(-c3cccc(C)c3)oc3ccc(N4CCOCC4)cc23)cc1	-0.6%	?	-27.5%	/	-13.2%	-2.5
CCOc1ccc(OCC)c(NC(=O)CN2CCN(CC)CC2)c1	0.8%	-6.6%	-20.3%	-10.8%[56.1 µM]	9.3%	9.6
CCCc1[nH]c2ccc(C#N)cc2c1CCC	20µM*	?	?	/	-114.7%	-20.3
Clc1ccc(SCc2cc(N3CCOCC3)nc(-c3ccccn3)n2)cc1	?	5.8µM*	3.26µM*	11.0%	-42.2%	-11.7
CCOC(=O)c1c2ccccc2[n+]([O-])n1[C@@H](C)C(N)=O	-26.5%	20.6µM*	-6.7%	-3.9%	-0.5%	27.0
COc1cc(OC)c(OC)cc1/C=C1\Oc2cc(OCC(=O)N3Cc4ccccc4C[C@H]3C(=O)O)ccc2C1=O	4.8%	0.8%	-9.7%	/	-14.8%	-1.7
CCC(C)NC(=O)CCSc1nc(-c2ccc(OC)cc2)cc(C(F)(F)F)n1 (centres undefined)	-5.1%	?	16.4µM*	-1.1%	-22.4%	/
COC1=C(C(=O)O)N2C(=O)[C@@H](NC(=O)[C@H](N)C3=CCC=CC3)[C@H]2SC1	/	-19.3%	-20.1%	/	/	/
O=C1CCC/C(=N/NC(=O)c2sc3ccccc3c2Cl)C1	64.9%	-7.7%	-18.5%	/	-13.8%	70.8
Cc1ccccc1C(=O)NC(=S)Nc1ccc2[nH]c(=O)[nH]c2c1	-8.5%	-16.5%	10.4%	6.5%	-0.1%	-18.6
O=C(O)c1cccc(-c2noc(-c3ccccc3F)n2)c1	/	/	/	0.8%	/	/
C#CCNC(=O)C1=C[C@@H](c2ccc(Br)cc2)[C@H](CCCO)[C@@H](OCC)O1	-4.4%	14.6µM*	14.6µM*	-1.3%	-7.5%	17.2
CCN(c1ccc(C)cc1C)S(=O)(=O)c1nnc(NC(=O)CC(C)C)s1	0.0%	?	?	3.9%	-20.6%	/
CC(C)c1ccc(OCC(O)CNC(C)c2ccccc2)cc1 (centres undefined)	?	16.4µM*	16.4µM*	/	-109.2%	-85.5*
COC(=O)c1ccccc1NC(=O)N1CCC(n2c(C)nc3cccnc32)CC1	-8.1%	?	?	1.2%	-23.0%	/
Cc1ccc(-c2csc3nc4c5ccccc5c(NCCCN(C)C)nn4c(=O)c23)cc1	?	?	18.4µM*	-5.0%	14.1µM*	?
CCOc1ccc2nc(NC(=O)CN3CCC(n4nnc5cc(C(F)(F)F)ccc54)CC3)sc2c1	-6.4%	14.6µM*	23.1µM*	9.2%	-4.0%	21.2
CSCCC(NS(=O)(=O)c1ccc(Cl)cc1)C(=O)OCC(=O)N1CCCc2ccccc21 (centres undefined)	4.6%	23.1µM*	18.4µM*	2.7%	-10.1%	-4.0
CCN1C(=O)C2(C(C#N)=C(N)Oc3n[nH]c(C(C)C)c32)c2ccccc21 (centres undefined)	-17.3%	-23.9%	-26.7%	-2.3%	-28.5%	-12.9
SMILES	TGFb SMAD3 inh	DT40 TDP1 CPT	DT40 TDP1 no CPT	TDP1 inh	HepG2 tox	IL1B secr inh
CCc1ccc(C2CC(=O)c3c([nH]c(C(=O)OC4CCC(C)CC4)c3C)C2)cc1 (centres undefined)	13.8%	4.1%	?	-2.5%	4.8%	/
Cc1ccc(S(=O)(=O)CCC(=O)OCC(=O)NCC(=O)Nc2c(C)cc(C)cc2C)cc1	-9.8%	?	-9.3%	/	-6.0%	-7.4
COc1ccc(/C=N/NC(=O)c2ccncc2)cc1COc1ccc(NC(C)=O)cc1	-3.4%	5.8µM*	8.2µM*	0.0%	-17.3%	-9.4
Cc1cc(C)c(NC(=O)Cn2c(=O)n(CC(=O)NCCc3ccccc3)c(=O)c3ccccc32)c(C)c1	5.1%	-9.2%	-4.0%	-2.5%	0.6%	/
Cc1cc(C)nc(N2CCC(C(=O)NCCc3ccc(Cl)cc3)CC2)n1	6.7%	13µM*	?	-8.6%	4.4%	0.0
COc1cc(CNC(C)c2ccccc2)cc(Br)c1OCc1ccc(F)cc1 (centres undefined)	?	?	?	/	22.4µM*	-94.2*
COC(=O)c1cc(Br)ccc1N(Cc1cc(OC)cc(OC)c1)S(C)(=O)=O	9.9%	?	15.8µM*	1.5%	9.2%	-15.0
CCCCc1ccc(NC(=O)COC(=O)c2ccccc2OCC(=O)Nc2ccc(Br)cc2)cc1	11.9%	11.2µM*	?	/	0.2%	/
Cc1ccc(C)c(CN2C(=O)CSc3ccc(C(=O)NCc4ccc(F)cc4)cc32)c1	5.4%	16.4µM*	?	-5.9%	0.9%	/
S=c1nc2ccccc2c2nc(-c3ccccc3)[nH]n12	?	20.6µM*	9.2µM*	7.6%	-25.5%	25.7
COc1cc(CNC(C)(C)CO)cc(Br)c1OCc1ccc(Cl)cc1Cl	?	?	?	4.3%	-105.9%	?
Cc1ccccc1-c1noc(-c2ccccc2C(=O)NCC2CCCO2)n1 (centres undefined)	-7.7%	?	18.4µM*	-1.4%	-4.1%	4.6
COc1ccc(NC(=O)C(Cc2ccccc2)NS(=O)(=O)c2ccc3c(c2)CCC(=O)N3)c(OC)c1 (centres undefined)	-34.9%	-4.3%	?	-2.3%	-5.1%	/
CC(C)c1ccc(NC(=O)CN(C)S(=O)(=O)c2ccc3c(c2)n(C)c(=O)c(=O)n3C)cc1	-3.9%	-29.9%	?	3.8%	8.8%	/
C[C@@H]1CCCCO[C@H](CN(C)C(=O)c2ccccc2)[C@@H](C)CN([C@H](C)CO)C(=O)c2cc(NC(=O)NC3CCCCC3)ccc2O1	8.8%	?	?	/	-3.6%	21.5
COc1ccc(C2OC34CCCCC3C(C#N)(C#N)C2(C#N)C(=N)O4)cc1 (centres undefined)	13.3%	5.8µM*	7.31µM*	-0.9%	0.4%	19.2
